These results are taken from PubChem BioAssay (EPA / NIEHS).

“And” between values parts separate entries of the source, which are not always exact repeats. Equal entries are not always repeated. Some structures have more than one record in an assay (separate samples or runs), and their calls can disagree. The source made the active and inactive calls. The calls were made as follows: active = hit-call score of the fitted dose curve at least 0.9, where 1 is the maximum; inactive = score below 0.9.

Experiment [1] in a line: CEETOX_H295R_DOC: CeeTox H295R High-throughput Steroidogenesis Assay for DOC (AID 2283439). The settings on record: actives raise or lower the signal. The method in brief:
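Secreted DOC was quantified from H295R media by HPLC-MS/MS after 48 h chemical exposure following 48 h forskolin (10 uM) prestimulation. Values were fitted in both directions relative to DMSO, the negative control and baseline.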

Experiment [2] in a line: CEETOX_H295R_PROG: CeeTox H295R High-throughput Steroidogenesis Assay for Progesterone (PROG) (AID 2283442). The settings on record: actives raise or lower the signal. In short, it runs like this: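 H295R human adrenal cells were prestimulated with 10 uM forskolin for 48 h, then exposed to test chemical (0.1% DMSO final) for 48 h. Medium progesterone was MTBE-extracted and quantified by HPLC-MS/MS, with bidirectional fitting against DMSO.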

Read-out in experiment [3]: Tumor necrosis factor receptor superfamily member 6 (Homo sapiens) (UniProt P25445)
Nature of the experiment: LTEA_HepaRG_FAS: Life Technologies and Expression Analysis (LTEA) Assay for Fas cell surface death receptor (FAS) using HepaRG (AID 2283447). The settings on record: mRNA level, 48 h; actives raise or lower the signal. The method in brief:
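Differentiated HepaRG cells in serum-free induction medium were exposed 48 h to 8 half-log concentrations up to 100 uM in 0.5% DMSO, in duplicate. FAS mRNA was measured by qRT-PCR normalised to ACTB, GAPDH and POLR2A; bidirectional fit versus DMSO.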

Read-out in experiment [4]: Fatty acid synthase (Homo sapiens) (UniProt P49327)
Briefly: LTEA_HepaRG_FASN: Life Technologies and Expression Analysis (LTEA) Assay for Fatty Acid Synthase (FASN) using HepaRG (AID 2283448). The settings on record: mRNA level, 48 h; actives raise or lower the signal. The method in brief:
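Transcript-level assay: HepaRG liver cells are treated for 48 h across an eight-point range topping at 100 uM, and FASN mRNA, normalized to three housekeeping genes, is compared with DMSO controls in both directions.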

Read-out in experiment [5]: Cyclin D2 (CCND2), CCND2 (gene 894)
Nature of the experiment: LTEA_HepaRG_CCND2: Life Technologies and Expression Analysis (LTEA) Assay for Cyclin D2 (CCND2) using HepaRG (AID 2283449).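 Also: CCND2 transcript measured by TaqMan qRT-PCR and normalised to three housekeeping genes.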 As to conditions: mRNA level, 48 h; actives raise or lower the signal. In short, it runs like this:
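Chemicals in 0.5% DMSO, eight half-log concentrations from 100 uM top, were applied in duplicate for 48 h to human HepaRG cells in serum-free induction medium. CCND2 mRNA by TaqMan qRT-PCR, normalised to ACTB/GAPDH/POLR2A; bidirectional fit versus DMSO.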

Read-out in experiment [6]: Cyclin Dependent Kinase Inhibitor 1A (CDKN1A), CDKN1A (gene 1026)
Nature of the experiment: LTEA_HepaRG_CDKN1A: Life Technologies and Expression Analysis (LTEA) Assay for Cyclin Dependent Kinase Inhibitor 1A (CDKN1A) using HepaRG (AID 2283450). As to conditions: mRNA level, 48 h; actives raise or lower the signal. In short, it runs like this:
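Differentiated human HepaRG cells, pre-cultured 48 h, were exposed in duplicate for 48 h in serum-free induction medium to eight half-log concentrations up to 100 uM (0.5% DMSO). CDKN1A mRNA was measured by qRT-PCR, normalized to ACTB/GAPDH/POLR2A, bidirectionally fitted versus DMSO.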

Read-out in experiment [7]: catalase (CAT), CAT (gene 847)
Nature of the experiment: LTEA_HepaRG_CAT: Life Technologies and Expression Analysis (LTEA) Assay for catalase (CAT) using HepaRG (AID 2283452). As to conditions: mRNA level, 48 h; actives raise or lower the signal. The method in brief:
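HepaRG cells in serum-free induction medium, 0.5% DMSO vehicle, exposed 48 h in duplicate over 8 half-log concentrations from 100 uM. CAT mRNA measured by qRT-PCR, normalized to ACTB, GAPDH, POLR2A; bidirectional fit versus DMSO.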

Read-out in experiment [8]: flavin-containing dimethylaniline monooxygenases 3 (FMO3), FMO3 (gene 2328)
Nature of the experiment: LTEA_HepaRG_FMO3: Life Technologies and Expression Analysis (LTEA) Assay for flavin-containing dimethylaniline monooxygenases 3 (FMO3) using HepaRG (AID 2283453). As to conditions: mRNA level, 48 h; actives raise or lower the signal. The method in brief:
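HepaRG, 48 h exposure, 8-pt half-log series from 100 uM, 0.5% DMSO vehicle, duplicates; FMO3 transcript by Fluidigm TaqMan qRT-PCR, housekeeping-normalized; gain/loss fit vs DMSO.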

Read-out in experiment [9]: Cytochrome P450 (CYP1A1), CYP1A1 (gene 1543)
Nature of the experiment: LTEA_HepaRG_CYP1A1: Life Technologies and Expression Analysis (LTEA) Assay for Cytochrome P450 (CYP1A1) using HepaRG (AID 2283454). The settings on record: mRNA level, 48 h; actives raise or lower the signal. In short, it runs like this:
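Differentiated HepaRG cells in serum-free induction medium were exposed in duplicate for 48 h to eight half-log concentrations up to 100 uM in 0.5% DMSO. CYP1A1 mRNA was quantified by TaqMan qRT-PCR, normalized to ACTB, GAPDH and POLR2A.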

Read-out in experiment [10]: CFLAR gene, CFLAR (gene 8837)
Nature of the experiment: LTEA_HepaRG_CFLAR: Life Technologies and Expression Analysis (LTEA) Assay for CFLAR gene using HepaRG (AID 2283455). As to conditions: mRNA level, 48 h; actives raise or lower the signal. The method in brief:
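Differentiated HepaRG cells in serum-free induction medium were exposed 48 h in duplicate to eight half-log concentrations up to 100 uM in 0.5% DMSO; mRNA measured by TaqMan qRT-PCR, normalized to ACTB, GAPDH, POLR2A; bidirectional fitting versus DMSO.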

Read-out in experiment [11]: Forkhead box O1 (FOXO1), FOXO1 (gene 2308)
Nature of the experiment: LTEA_HepaRG_FOXO1: Life Technologies and Expression Analysis (LTEA) Assay for Forkhead box O1 (FOXO1) using HepaRG (AID 2283456). The settings on record: mRNA level, 48 h; actives raise or lower the signal. The method in brief: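 Differentiated HepaRG cells, in serum-free induction medium with 0.5% DMSO, exposed 48 h in duplicate to 8-point half-log series from 100 uM. FOXO1 mRNA measured by TaqMan qRT-PCR, normalized to ACTB, GAPDH, POLR2A; bidirectional fit versus DMSO.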

Read-out in experiment [12]: growth arrest and DNA damage 45 (GADD45A), GADD45A (gene 1647)
Nature of the experiment: LTEA_HepaRG_GADD45A: Life Technologies and Expression Analysis (LTEA) Assay for growth arrest and DNA damage 45 (GADD45A) using HepaRG (AID 2283458). As to conditions: mRNA level, 48 h; actives raise or lower the signal. In short, it runs like this:
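Human HepaRG liver cells are treated in duplicate for 48 h with chemicals in 0.5% DMSO, highest concentration 100 uM. Expression is read by qRT-PCR and analyzed in both directions against vehicle.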

Read-out in experiment [13]: Forkhead box O3 (FOXO3), FOXO3 (gene 2309)
Briefly: LTEA_HepaRG_FOXO3: Life Technologies and Expression Analysis (LTEA) Assay for Forkhead box O3 (FOXO3) using HepaRG (AID 2283459). As to conditions: mRNA level, 48 h; actives raise or lower the signal. The method in brief:
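Differentiated human HepaRG cells, 48 h post-plating, exposed in duplicate for 48 h in serum-free induction medium; 8-point half-log series from 100 uM in 0.5% DMSO. FOXO3 mRNA by TaqMan qRT-PCR, normalized to ACTB/GAPDH/POLR2A; bidirectional fit versus DMSO.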

Read-out in experiment [14]: ABC Transporter (ABCB1), ABCB1 (gene 5243)
Nature of the experiment: LTEA_HepaRG_ABCB1: Life Technologies and Expression Analysis (LTEA) Assay for ABC Transporter (ABCB1) using HepaRG (AID 2283460). As to conditions: mRNA level, 48 h; actives raise or lower the signal. The method in brief: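 HepaRG cells exposed in duplicate for 48 h in serum-free induction medium to eight half-log concentrations up to 100 uM in 0.5% DMSO. ABCB1 mRNA quantified by qRT-PCR, normalised to ACTB, GAPDH and POLR2A; fitted bidirectionally versus DMSO.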

Read-out in experiment [15]: growth arrest and DNA damage 45 (GADD45B), GADD45B (gene 4616)
Briefly: LTEA_HepaRG_GADD45B: Life Technologies and Expression Analysis (LTEA) Assay for growth arrest and DNA damage 45 (GADD45B) using HepaRG (AID 2283461). The settings on record: mRNA level, 48 h; actives raise or lower the signal. In short, it runs like this: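 Differentiated HepaRG cells, plated 48 h then switched to serum-free induction medium, were exposed 48 h in duplicate to eight half-log concentrations from 100 uM in 0.5% DMSO; mRNA quantified by qRT-PCR, normalized to ACTB/GAPDH/POLR2A, bidirectional fit versus DMSO.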

Read-out in experiment [16]: Cyclin D1 (CCND1), CCND1 (gene 595)
Nature of the experiment: LTEA_HepaRG_CCND1: Life Technologies and Expression Analysis (LTEA) Assay for Cyclin D1 (CCND1) using HepaRG (AID 2283451). The settings on record: mRNA level, 48 h; actives raise or lower the signal. In short, it runs like this: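 Differentiated human HepaRG cells in serum-free induction medium were exposed 48 h to eight half-log concentrations up to 100 uM in 0.5% DMSO; mRNA quantified by TaqMan qRT-PCR, normalized to ACTB, GAPDH, POLR2A, fitted bidirectionally versus DMSO.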

Sequence of Fatty acid synthase (Homo sapiens) (P49327 whole entry, looked up): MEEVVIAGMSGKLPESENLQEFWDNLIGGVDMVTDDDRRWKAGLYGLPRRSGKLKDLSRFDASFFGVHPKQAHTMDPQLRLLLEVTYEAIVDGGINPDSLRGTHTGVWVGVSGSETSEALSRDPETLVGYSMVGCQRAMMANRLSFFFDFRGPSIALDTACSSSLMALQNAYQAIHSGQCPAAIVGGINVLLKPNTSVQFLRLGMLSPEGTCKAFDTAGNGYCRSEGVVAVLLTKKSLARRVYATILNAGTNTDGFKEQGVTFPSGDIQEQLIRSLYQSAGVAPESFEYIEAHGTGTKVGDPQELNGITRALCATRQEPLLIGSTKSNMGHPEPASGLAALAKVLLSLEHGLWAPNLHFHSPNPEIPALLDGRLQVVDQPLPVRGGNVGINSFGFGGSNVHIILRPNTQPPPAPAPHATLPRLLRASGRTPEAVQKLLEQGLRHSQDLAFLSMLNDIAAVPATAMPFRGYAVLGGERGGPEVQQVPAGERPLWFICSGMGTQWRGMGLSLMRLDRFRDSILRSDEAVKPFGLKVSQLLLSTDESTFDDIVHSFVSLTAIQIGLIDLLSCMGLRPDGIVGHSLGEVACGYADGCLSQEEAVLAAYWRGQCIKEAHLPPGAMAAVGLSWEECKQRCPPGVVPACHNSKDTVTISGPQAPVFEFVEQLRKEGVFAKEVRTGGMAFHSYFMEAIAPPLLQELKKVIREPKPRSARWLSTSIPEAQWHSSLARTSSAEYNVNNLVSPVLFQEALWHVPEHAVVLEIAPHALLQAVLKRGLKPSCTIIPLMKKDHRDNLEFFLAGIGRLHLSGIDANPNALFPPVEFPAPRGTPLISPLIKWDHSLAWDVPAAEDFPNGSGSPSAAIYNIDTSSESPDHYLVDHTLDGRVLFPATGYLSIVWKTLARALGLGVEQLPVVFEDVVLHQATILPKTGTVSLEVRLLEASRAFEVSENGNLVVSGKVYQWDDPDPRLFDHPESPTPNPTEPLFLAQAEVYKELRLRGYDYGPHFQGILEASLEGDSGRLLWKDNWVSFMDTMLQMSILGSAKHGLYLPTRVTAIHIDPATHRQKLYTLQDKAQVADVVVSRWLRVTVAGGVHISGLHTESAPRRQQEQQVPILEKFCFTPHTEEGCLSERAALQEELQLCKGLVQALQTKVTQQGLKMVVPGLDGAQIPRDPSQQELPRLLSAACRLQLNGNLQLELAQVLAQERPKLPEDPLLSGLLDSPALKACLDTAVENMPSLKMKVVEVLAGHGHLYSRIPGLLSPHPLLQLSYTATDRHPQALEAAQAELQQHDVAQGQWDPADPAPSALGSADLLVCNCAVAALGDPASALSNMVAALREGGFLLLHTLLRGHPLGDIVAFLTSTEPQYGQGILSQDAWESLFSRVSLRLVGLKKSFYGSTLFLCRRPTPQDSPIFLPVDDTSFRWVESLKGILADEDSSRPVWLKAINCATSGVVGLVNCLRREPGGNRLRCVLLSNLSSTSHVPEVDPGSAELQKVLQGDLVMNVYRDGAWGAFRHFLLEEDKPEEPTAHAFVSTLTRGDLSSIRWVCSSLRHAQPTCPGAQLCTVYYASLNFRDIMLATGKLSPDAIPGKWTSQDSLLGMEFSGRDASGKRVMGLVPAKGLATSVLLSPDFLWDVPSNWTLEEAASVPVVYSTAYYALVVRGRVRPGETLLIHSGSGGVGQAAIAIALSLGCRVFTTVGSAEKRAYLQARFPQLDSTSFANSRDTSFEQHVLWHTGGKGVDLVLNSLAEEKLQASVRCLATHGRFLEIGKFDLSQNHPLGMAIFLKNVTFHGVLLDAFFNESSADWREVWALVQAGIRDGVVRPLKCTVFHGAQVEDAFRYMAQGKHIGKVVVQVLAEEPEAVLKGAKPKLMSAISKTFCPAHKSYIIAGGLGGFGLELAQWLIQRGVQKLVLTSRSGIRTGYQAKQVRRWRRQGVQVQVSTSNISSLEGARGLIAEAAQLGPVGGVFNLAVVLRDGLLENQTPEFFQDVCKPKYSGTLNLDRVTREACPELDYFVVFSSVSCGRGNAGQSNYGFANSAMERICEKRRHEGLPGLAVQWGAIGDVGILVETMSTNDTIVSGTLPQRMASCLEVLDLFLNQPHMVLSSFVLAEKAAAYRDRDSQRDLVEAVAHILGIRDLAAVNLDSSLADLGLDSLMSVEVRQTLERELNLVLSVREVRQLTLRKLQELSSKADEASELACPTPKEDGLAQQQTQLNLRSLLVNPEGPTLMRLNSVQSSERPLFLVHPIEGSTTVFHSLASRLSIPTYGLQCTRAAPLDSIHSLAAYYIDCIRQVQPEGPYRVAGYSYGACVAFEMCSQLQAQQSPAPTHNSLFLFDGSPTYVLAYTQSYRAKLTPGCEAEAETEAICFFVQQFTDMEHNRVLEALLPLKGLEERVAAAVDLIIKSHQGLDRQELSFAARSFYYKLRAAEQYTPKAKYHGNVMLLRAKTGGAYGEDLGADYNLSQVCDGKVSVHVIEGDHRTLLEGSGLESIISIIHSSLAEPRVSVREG

For `Oc1cc(Cl)ccc1Oc1ccc(Cl)cc1Cl`, the molecule was classed as inactive in [1], in experiment [2], in experiment [3], in [4], in experiment [5] and in [6]. Further, the call in experiment [7], in experiment [8], in experiment [10], in experiment [11], in experiment [12] and in [13] was inactive. The call in experiment [14] and in experiment [15] was inactive. Besides, the AC50 (as a rule, the midpoint of the concentration-response curve, whichever way the signal moves) in experiment [4] was 69.9 µM (active); in [7] it was 90.2 µM (active); in [8], 85.1 µM (active); in experiment [9], 77.3 µM (active) and 88.3 µM (active) and 79.3 µM (active); in [12] it was 10.1 µM (active); in experiment [13], 0.067 µM (active).

For `CC[C@H](C)[C@H]1O[C@]2(C=C[C@@H]1C)C[C@@H]1C[C@@H](C/C=C(\C)[C@@H](O[C@H]3C[C@H](OC)[C@@H](O[C@H]4C[C@H](OC)[C@@H](O)[C@H](C)O4)[C@H](C)O3)[C@@H](C)/C=C/C=C3\CO[C@@H]4[C@H](O)C(C)=C[C@@H](C(=O)O1)[C@]34O)O2` (tested in a mixture with another compound), the outcome in [1], in experiment [2], in [12] and in experiment [13] was inactive. Besides, the AC50 was 11.4 µM (active) in [4]; 7.59 µM (active) in [6]; 10.5 µM (active) in experiment [7]; 14 µM (active) in experiment [8]; 0.361 µM (active) in [9]; 30.2 µM (active) in experiment [10]. For the same molecule, the values for the AC50 in [11], in experiment [14] and in [15] were 17.5 µM (active), 55.2 µM (active) and 7.13 µM (active), respectively.

As for `N#CN`, the outcome in experiment [3], in experiment [4], in [5], in experiment [6], in experiment [16] and in experiment [7] was inactive. The molecule was classed as inactive in experiment [8], in experiment [9], in [10], in experiment [11], in experiment [12] and in experiment [13]. For the same molecule, the molecule was classed as inactive in experiment [14] and in experiment [15].

Take `O=S1OCC2C(CO1)C1(Cl)C(Cl)=C(Cl)C2(Cl)C1(Cl)Cl` (stereo not given): the call in experiment [3], in [4], in experiment [10], in experiment [11], in [12] and in experiment [13] was inactive. The result in experiment [14] and in experiment [15] was inactive. For the same molecule, the AC50 is 79.1 µM (active) in [6], 52.3 µM (active) in experiment [7], 83.4 µM (active) in experiment [8] and 50 µM (active) in experiment [9].

With `COP(=O)(OC)OC=C(Cl)Cl`, the molecule was classed as inactive in experiment [3], in experiment [4], in experiment [5], in experiment [6], in experiment [7] and in experiment [8]. Further, the molecule was classed as inactive in [9], in experiment [10], in experiment [11], in [12], in experiment [13] and in experiment [14]. The molecule was classed as inactive in experiment [15].

Consider `OCCOc1ccccc1`, for which the molecule was classed as inactive in experiment [3], in experiment [4], in experiment [5], in experiment [6], in experiment [7] and in [8]. Moreover, the call in [10], in [11], in [12], in [13], in [14] and in experiment [15] was inactive. In [9], the AC50 was 35.1 µM (active).
